According to PubChem BioAssay:
Activity calls are given as the source filed them. Unless noted, how the calls were made is not given here.

What was measured:
[1] = anti-His antibody binders, primary screen, artefact control for SMM control protein annotation, biochemical, small-molecule microarray, 635 nm fluorescence (AID 1128); settings: anti-His Alexa647 antibody binding, higher = more signal;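 further: score merges feature fluorescence with signal-to-noise for each printed compound spot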
[2] = system: Human papillomavirus type 1a E7 protein (residues 1-88); experiment: HPV1a E7 small-molecule binders, primary screen, biochemical, small-molecule microarray, residues 1-88, 635 nm (AID 1129); settings: small-molecule microarray binding, fluorescence 635 nm; higher = more signal
[3] = biological target: Focal adhesion kinase 1 (Homo sapiens) (UniProt Q05397); experiment: small-molecule microarray binders of FAK, primary screen, biochemical, 635/667 nm fluorescence, BSA, DTT (AID 1130); settings: PTK2 binding, 635 nm fluorescence, higher = more signal;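 further: composite of spot emission at 667 nm and signal to noise over triplicate slides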
[4] = system: Fibrinogen (Alexa647-labelled); experiment: fibrinogen binders on compound microarrays, profiling panel, artefact control for SMM control-protein annotation, biochemical, small-molecule microarray, 635/667 nm fluorescence (AID 1131); settings: fibrinogen-A647 binding fluorescence, higher = more signal;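 further: z-score merges 667 nm fluorescence with per-spot signal-to-noise over triplicate slides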
[5] = biological target: Follistatin (Homo sapiens) (UniProt P19883); experiment: follistatin binders on small-molecule microarrays, primary screen, biochemical, small-molecule microarray, 635/667 nm fluorescence (AID 1132); settings: FST binding, 635 nm fluorescence, higher = more signal
[6] = biological target: Fibroblast growth factor 2 (Homo sapiens) (UniProt P09038); experiment: FGF2 binders on small-molecule microarrays, primary screen, biochemical, small-molecule microarray, 635/667 nm fluorescence (AID 1133); settings: small-molecule microarray binding, FGF2, fluorescence 635/667; higher = more signal
[7] = mitochondrial membrane potential change in A549 cells, profiling panel, cell-based, JC-1 fluorescence, basal, 24 h, 100 nL (AID 1138); settings: higher = more signal;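 further: A549 lung adenocarcinoma cells under basal conditions with no added stimulus; test concentration not given here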
Lefty1 = Lefty1 binders on small-molecule microarrays, primary screen, biochemical, small-molecule microarray, 635/667 nm fluorescence (AID 1139); settings: small-molecule microarray binding, fluorescence 635/667; higher = more signal
[8] = system: wheat germ agglutinin (Triticum aestivum), Alexa647-labelled; experiment: wheat germ agglutinin binders on compound microarrays, profiling panel, artefact control for SMM control-protein annotation, biochemical, small-molecule microarray, 635/667 nm fluorescence (AID 1140); settings: WGA-A647 binding, 635 nm fluorescence, higher = more signal;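 further: score merges 667 nm feature emission with signal to noise over triplicate slides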
[9] = biological target: Luciferin 4-monooxygenase (Photinus pyralis) (UniProt P08659); experiment: firefly luciferase enzyme inhibitors, primary screen, biochemical, luminescence, purified enzyme, 2006 set (AID 1141); settings: SteadyGlo luminescence, 30 min, higher = more signal, called active from +8 up or from −8 down;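 further: cell-free assay with purified firefly luciferase at 100 ng per well in PBS; test concentration not given here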
[10] = system: Wnt5a (protein binding on small-molecule microarray); experiment: Wnt5a binders on small-molecule microarray, primary screen, biophysical, 635/667 nm fluorescence (AID 1142); settings: 635 nm fluorescence, higher = more signal;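 further: fluorescence read at 667 nm with signal to noise per printed feature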
[11] = cell viability in Huh7 cells, primary screen, cytotoxicity control for HCV replication inhibitor project, CellTiter-Glo luminescence, basal, 48 h (AID 1143); settings: Huh7 HCV replicon, higher = more signal, called active from +8 up or from −8 down;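 further: Huh7 hepatoma cells carrying a hepatitis C replication reporter with no stimulus; test concentration not given here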
[12] = P. aeruginosa biofilm formation inhibitors, primary screen, PAO1 strain, BacTiter-Glo luminescence, LB-PBS (AID 1144); settings: 12 h, higher = more signal
[13] = CREB reporter modulators without forskolin, primary screen, cell-based, PC12, CRE-LacZ reporter, unstimulated (AID 1145); settings: no forskolin, luminescence, 4.5 h, higher = more signal, called active from +8 up or from −8 down
[14] = CREB reporter modulators under forskolin, primary screen, cell-based, PC12, CRE-LacZ reporter, forskolin-stimulated (AID 1146); settings: luminescence, 4.5 h, higher = more signal, called active from +8 up or from −8 down;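 further: PC12 cells with 6xCRE LacZ reporter stimulated by forskolin 10 µM; beta-galactosidase reporter signal reflecting CREB driven transcription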
[15] = biological target: Streptavidin (Streptomyces avidinii) (UniProt P22629); experiment: streptavidin binders on small-molecule microarray, primary screen, artefact control for SMM compound annotation, biophysical, 635/667 nm fluorescence (AID 1147); settings: streptavidin binding, higher = more signal;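 further: signal reflects streptavidin binding to arrayed compounds as a control protein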
[16] = small-molecule binders of probe aInhba, primary screen, biochemical, small-molecule microarray, 635/667 nm fluorescence (AID 1148); settings: higher = more signal;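 further: score merges 667nm spot fluorescence with signal-to-noise for antibody binding to printed compounds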
Torsin-1A (Homo sapiens) [17] = biological target: Torsin-1A (Homo sapiens) (UniProt O14656); experiment: torsin A binders from cell lysate, primary screen, small-molecule microarray, wild-type, 635/667 nm (AID 1149); settings: COS7 hTOR1A-WT lysate, 635 nm fluorescence, higher = more signal
Torsin-1A (Homo sapiens) [18] = biological target: Torsin-1A (Homo sapiens) (UniProt O14656); experiment: small-molecule binders of mutant TOR1A in lysate, primary screen, cell lysate, small-molecule microarray, COS7 lysate, 635/667 nm fluorescence (AID 1150); settings: COS7 hTOR1A mutant lysate, 635 nm fluorescence, higher = more signal;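 further: score pools 667 nm emission and signal to noise measuring lysate protein binding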
[19] = system: Sonic hedgehog protein (Shh); experiment: small-molecule binders of Shh protein, primary screen, biochemical, small-molecule microarray, 635/667 nm fluorescence (AID 1151); settings: small-molecule microarray binding, 635 nm fluorescence; higher = more signal;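 further: Shh protein binding to compounds spotted on small-molecule microarray slides; score combines spot fluorescence intensity with signal-to-noise across triplicate slides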

Focal adhesion kinase 1 (Homo sapiens), sequence (Q05397 whole entry, looked up): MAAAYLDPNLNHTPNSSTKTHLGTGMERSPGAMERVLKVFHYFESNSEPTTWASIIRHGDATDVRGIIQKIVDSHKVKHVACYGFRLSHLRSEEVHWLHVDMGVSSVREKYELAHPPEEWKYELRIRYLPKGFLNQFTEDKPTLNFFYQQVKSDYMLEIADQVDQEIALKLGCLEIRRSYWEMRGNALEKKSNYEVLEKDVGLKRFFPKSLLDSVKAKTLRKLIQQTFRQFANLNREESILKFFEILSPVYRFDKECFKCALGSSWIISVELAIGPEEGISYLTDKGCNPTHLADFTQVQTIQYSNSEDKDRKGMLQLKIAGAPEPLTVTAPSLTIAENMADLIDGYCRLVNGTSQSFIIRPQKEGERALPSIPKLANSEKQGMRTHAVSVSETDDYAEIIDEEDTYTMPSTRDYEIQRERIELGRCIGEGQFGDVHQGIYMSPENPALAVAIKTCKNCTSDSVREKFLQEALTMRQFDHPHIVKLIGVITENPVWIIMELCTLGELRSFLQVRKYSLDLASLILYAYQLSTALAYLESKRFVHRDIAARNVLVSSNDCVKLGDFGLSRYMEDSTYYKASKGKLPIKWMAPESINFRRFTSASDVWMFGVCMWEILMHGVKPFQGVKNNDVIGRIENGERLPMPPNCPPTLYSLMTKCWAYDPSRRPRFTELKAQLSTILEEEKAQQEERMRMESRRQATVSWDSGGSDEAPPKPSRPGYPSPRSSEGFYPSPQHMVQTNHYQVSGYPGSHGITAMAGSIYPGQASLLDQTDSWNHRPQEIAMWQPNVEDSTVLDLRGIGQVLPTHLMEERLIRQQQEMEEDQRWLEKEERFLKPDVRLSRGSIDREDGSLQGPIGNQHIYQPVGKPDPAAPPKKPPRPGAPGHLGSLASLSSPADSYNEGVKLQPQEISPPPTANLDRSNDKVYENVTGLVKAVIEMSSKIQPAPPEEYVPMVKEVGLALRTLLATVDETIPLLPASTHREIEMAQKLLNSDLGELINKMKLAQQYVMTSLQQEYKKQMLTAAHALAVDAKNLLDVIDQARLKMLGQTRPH
Follistatin (Homo sapiens), sequence (P19883 whole entry, looked up): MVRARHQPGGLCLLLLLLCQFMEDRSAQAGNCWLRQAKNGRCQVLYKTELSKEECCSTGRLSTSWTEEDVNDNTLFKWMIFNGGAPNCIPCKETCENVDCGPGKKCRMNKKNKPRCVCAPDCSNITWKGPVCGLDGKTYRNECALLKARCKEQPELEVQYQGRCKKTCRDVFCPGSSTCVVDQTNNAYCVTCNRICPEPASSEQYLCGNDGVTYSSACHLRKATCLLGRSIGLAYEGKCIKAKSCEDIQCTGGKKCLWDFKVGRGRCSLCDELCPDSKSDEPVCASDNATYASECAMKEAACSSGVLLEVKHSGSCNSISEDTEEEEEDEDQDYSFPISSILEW
Streptavidin (Streptomyces avidinii), sequence (P22629 whole entry, looked up): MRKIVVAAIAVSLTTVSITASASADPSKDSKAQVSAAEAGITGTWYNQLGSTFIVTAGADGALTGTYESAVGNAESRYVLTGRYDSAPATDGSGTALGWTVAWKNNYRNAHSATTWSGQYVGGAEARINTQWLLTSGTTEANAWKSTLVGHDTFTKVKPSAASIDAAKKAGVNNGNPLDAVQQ
Luciferin 4-monooxygenase (Photinus pyralis), sequence (P08659 whole entry, looked up): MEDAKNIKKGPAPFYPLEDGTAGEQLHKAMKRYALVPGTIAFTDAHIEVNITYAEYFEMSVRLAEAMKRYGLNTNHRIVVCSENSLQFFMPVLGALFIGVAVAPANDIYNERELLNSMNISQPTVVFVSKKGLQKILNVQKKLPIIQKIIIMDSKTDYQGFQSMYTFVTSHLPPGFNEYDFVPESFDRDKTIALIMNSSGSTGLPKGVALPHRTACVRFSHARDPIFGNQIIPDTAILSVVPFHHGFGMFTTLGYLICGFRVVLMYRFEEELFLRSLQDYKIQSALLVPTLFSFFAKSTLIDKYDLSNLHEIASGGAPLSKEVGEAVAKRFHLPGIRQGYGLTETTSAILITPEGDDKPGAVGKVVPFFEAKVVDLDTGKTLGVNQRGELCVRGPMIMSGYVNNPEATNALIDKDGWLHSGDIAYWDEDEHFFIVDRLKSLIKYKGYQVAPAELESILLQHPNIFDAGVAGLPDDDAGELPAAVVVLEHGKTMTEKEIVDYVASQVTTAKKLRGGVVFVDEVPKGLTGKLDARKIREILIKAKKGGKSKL
Torsin-1A (Homo sapiens), sequence (O14656 whole entry, looked up): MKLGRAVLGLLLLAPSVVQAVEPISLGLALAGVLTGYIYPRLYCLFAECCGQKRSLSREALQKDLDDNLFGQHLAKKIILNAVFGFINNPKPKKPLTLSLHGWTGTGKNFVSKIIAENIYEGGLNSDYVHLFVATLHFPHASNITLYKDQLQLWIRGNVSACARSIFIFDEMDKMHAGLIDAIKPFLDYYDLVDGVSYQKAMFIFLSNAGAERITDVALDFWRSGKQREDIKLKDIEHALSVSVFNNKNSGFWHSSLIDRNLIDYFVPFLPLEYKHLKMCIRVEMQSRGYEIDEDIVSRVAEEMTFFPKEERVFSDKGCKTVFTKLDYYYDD
Fibroblast growth factor 2 (Homo sapiens), sequence (P09038 whole entry, looked up): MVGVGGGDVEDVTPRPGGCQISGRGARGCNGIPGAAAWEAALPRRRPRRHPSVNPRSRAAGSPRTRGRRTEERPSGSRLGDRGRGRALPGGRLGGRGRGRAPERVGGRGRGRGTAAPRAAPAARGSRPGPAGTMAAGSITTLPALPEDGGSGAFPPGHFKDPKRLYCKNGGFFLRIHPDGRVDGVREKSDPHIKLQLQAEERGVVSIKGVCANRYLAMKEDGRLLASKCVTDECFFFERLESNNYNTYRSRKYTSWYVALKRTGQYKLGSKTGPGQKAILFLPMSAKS

Structure (SMILES) | composite z-score [1] | composite z-score [2] | composite z-score [3] | composite z-score [4] | composite z-score [5] | composite z-score [6] | z-score [7] | composite z-score (Lefty1) | composite z-score [8] | z-score [9] | composite z-score [10] | z-score [11] | z-score [12] | z-score [13] | z-score [14] | composite z-score [15] | composite z-score [16] | composite z-score (Torsin-1A (Homo sapiens) [17]) | composite z-score (Torsin-1A (Homo sapiens) [18]) | composite z-score [19]
COc1cc2c(cc1OC)CN(C(=O)[C@@H]1[C@H]3C(=O)O[C@H](c4ccccc4)[C@H](c4ccccc4)N3[C@H](c3ccccc3OCCO)[C@@]13C(=O)Nc1ccc(C#CC4(O)CCCCCC4)cc13)CC2 | 1.57 | 1.17 | -0.0242 | 0.787 | 0.954 | 0.513 | -0.825 | 0.895 | 0.9 | -0.877 (inactive) | 0.0109 | -2.91 (inactive) | -0.0135 (inactive) | -0.788 (inactive) | -0.749 (inactive) | 0.445 | -0.0523 | 0.825 | 0.827 | 0.791
C=C[C@@H](C)[C@H](OC(=O)Nc1ccc(SC)cc1)c1ccc(OCCO)cc1 | -0.0489 | -0.784 | 0.31 | -1.64 | 0.229 | -0.549 | -0.497 | 0.0878 | 0.782 | -4.77 (inactive) | -0.403 | -0.957 (inactive) | -1.37 (inactive) | 0.861 (inactive) | -0.97 (inactive) | -0.936 | -0.259 | -0.582 | 0.695 | 0.182
COc1cc2c(cc1O)C(C)N(Cc1cc3c(cc1Br)OCO3)CC2 (stereo not given) | -0.408 | -1.4 | -0.618 | -1.01 | -0.381 | -0.437 | -0.472 | -0.46 | -0.55 | -0.499 (inactive) | -0.131 | -3.33 (inactive) | 0.3 (inactive) | 1.27 (inactive) | 0.861 (inactive) | -0.679 | -0.157 | -1.12 | -0.829 | -0.836
COc1ccc([Si](C)(C)[C@H]2[C@H](CCn3cc([C@H](O)c4ccccc4)nn3)O[C@@]3(C(=O)N(Cc4ccc(N5CCOC5=O)cc4)c4ccccc43)[C@@H]2C)cc1 | -0.194 | -0.993 | -0.775 | -0.231 | -0.988 | -0.785 | 1.26 | -0.919 | -0.0383 | -0.278 (inactive) | -0.271 | -1.3 (inactive) | -0.434 (inactive) | 0.804 (inactive) | -0.889 (inactive) | -0.303 | -0.208 | -0.995 | -1.35 | -0.25
COCCCNC(=O)[C@@H]1c2ccccc2C(=O)N(Cc2ccccc2C(F)(F)F)[C@H]1c1ccc(CO)cc1 | -0.175 | 0.569 | 0.278 | -0.873 | -0.211 | -0.372 | 2.81 | -0.295 | -0.488 | -1.26 (inactive) | 0.143 | 0.442 (inactive) | 0.309 (inactive) | -0.385 (inactive) | -1.45 (inactive) | -0.194 | 0.0536 | 0.285 | 0.331 | 0.23
CCCCC(CC)C(O)C1C=CC2C(=O)N(c3ccccc3)C(=O)C2N1Nc1ccc([N+](=O)[O-])cc1 (stereo not given) | 1.48 | 1.23 | 0.623 | 1.04 | 1.21 | 0.456 | -1.19 | 0.39 | 1.02 | 0.262 (inactive) | 0.382 | -0.728 (inactive) | 0.00163 (inactive) | 0.285 (inactive) | -0.0973 (inactive) | 1.41 | 0.32 | 0.202 | 0.923 | -0.277
C=CCOC(=O)[C@@H]1[C@H]2C(=O)O[C@H](c3ccccc3)[C@H](c3ccccc3)N2[C@H](c2ccc(OCCOC(=O)[C@H]3C[C@H]4C(=O)N[C@@H](CCCCN(C)C)C(=O)N4[C@H]3c3cccc(OCCO)c3)cc2)[C@@]12C(=O)Nc1ccc(I)cc12 | 2.94 | 1.17 | 0.319 | 0.758 | 1.48 | 1.59 | -0.717 | 1.49 | 0.768 | -0.517 (inactive) | 0.402 | -0.015 (inactive) | 0.172 (inactive) | -0.801 (inactive) | 0.387 (inactive) | 0.458 | 0.019 | 1.61 | 1.52 | 2.05
C=CC[C@@]12N=C(c3ccc(OCCCO)cc3)O[C@@H]1c1ccccc1N(CCS(=O)(=O)c1ccccc1)C2=O | 0.954 | 1.22 | 0.87 | 0.944 | 1.3 | 1.55 | 0.699 | 0.51 | 0.961 | -12.1 (active) | 0.518 | -3.23 (inactive) | -0.196 (inactive) | -0.744 (inactive) | -2.22 (inactive) | 1.41 | 0.136 | 0.558 | 0.264 | 1.62
CC(C)C(CO)N1C(=O)[C@]2(C)C3C(=O)OCCC/C=C\[C@H]3OC23C=CCN(c2ccc(Cl)cc2)C(=O)[C@@H]13 (stereo not given in full) | -0.0262 | -0.456 | 0.118 | -0.809 | -0.223 | -0.815 | 0.612 | 0.211 | -0.367 | -0.657 (inactive) | -0.269 | -0.199 (inactive) | 1.25 (inactive) | -0.358 (inactive) | 1.11 (inactive) | -0.476 | -0.128 | -1.47 | -0.856 | 0.279
O=C(CS)NCCCCCCNC(=O)[C@H]1C[C@H]2C(=O)N[C@@H](Cc3ccccc3)C(=O)N2[C@H]1c1cccc(OCCO)c1 | 2.12 | 1.24 | 0.127 | 0.93 | 1.39 | 1.61 | -0.66 | 1.14 | 0.772 | -1.91 (inactive) | 1.02 | 0.0054 (inactive) | -0.885 (inactive) | 0.285 (inactive) | -0.579 (inactive) | 1.22 | 0.177 | 0.78 | 1.06 | 1.72
